Here are results for 18 molecules from the supplement of paper PMC10981050.

Holding throughout (experiment): cell viability relative to vehicle control; higher = less cytotoxic
The subject of one assay is K562. To be noted: 10 µM; SRSF2 genotype: SRSF2 wt/wt. An outline of the steps: (§1)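 Mutant clones made by CRISPR editing and their isogenic wild-type counterparts, from four leukaemia lines, were exposed to a single 10 µM dose of each library compound for 48 h. The supernatant was then removed and CellTiter-Glo luminescence was read. Viability was reported as percent of the on-plate vehicle control.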

The next assay concerns MARIMO. Particulars: 10 µM. An outline of the steps:
as §1

The test system of another assay is MOLM14. To be noted: 10 µM. The method in brief: as §1
A further assay concerns OCI-AML2. Particulars: 10 µM. The method in brief:
as §1

A word on the cell viability: it is a read-out of living cells in per cent, often relative to untreated cells.

Several values for one entry are separate records, joined by “and”; a condition that tells them apart may be missing. Equal entries are not always repeated. Structures can show the parent of a compound that is named as a salt.

Regarding `C[C@@H]1CCN(C(=O)CC#N)C[C@@H]1N(C)c1ncnc2[nH]ccc12`, the cell viability was 99.6% and 112% in the assay on K562; 97.6% and 104% in the assay on MARIMO (SRSF2 genotype: SRSF2 P95H/wt); 99.8% and 112% in the assay on MARIMO (SRSF2 genotype: SRSF2 wt/wt); 85.3% and 95.7% with MOLM14 (SRSF2 genotype: SRSF2 P95H/wt); 104% in the assay on MOLM14 (SRSF2 genotype: SRSF2 wt/wt); 96.5% and 99.1% in the assay with OCI-AML2 (SRSF2 genotype: P95H/wt). Further, the cell viability in the assay on OCI-AML2 (SRSF2 genotype: wt/wt) is 93.8% and 101%.
For the molecule `Cc1cnc(-c2cnc(NCCNc3ccc(C#N)cn3)nc2-c2ccc(Cl)cc2Cl)[nH]1`, the cell viability was 63.6% and 69.4% with K562; 96.3% and 94.4% in the assay with MARIMO (SRSF2 genotype: SRSF2 P95H/wt); 119% and 126% with MARIMO (SRSF2 genotype: SRSF2 wt/wt); 87.2% and 98.8% in the assay on MOLM14 (SRSF2 genotype: SRSF2 P95H/wt); 103% and 110% in the assay on MOLM14 (SRSF2 genotype: SRSF2 wt/wt); 95.8% and 99.6% in the assay on OCI-AML2 (SRSF2 genotype: P95H/wt). Also, in the assay on OCI-AML2 (SRSF2 genotype: wt/wt), the cell viability is 124% and 133%.
Turning to `COc1cccc(-c2ccc(NC(=O)C3=C(C(=O)O)CCC3)c(F)c2)c1` [Vidofludimus], the cell viability with K562 amounted to 93.2%; with MARIMO (SRSF2 genotype: SRSF2 P95H/wt), 115%; with MARIMO (SRSF2 genotype: SRSF2 wt/wt), 120%; with MOLM14 (SRSF2 genotype: SRSF2 P95H/wt), 114%; in the assay on MOLM14 (SRSF2 genotype: SRSF2 wt/wt) it was 108%; in the assay on OCI-AML2 (SRSF2 genotype: P95H/wt), 112%. The cell viability with OCI-AML2 (SRSF2 genotype: wt/wt) came to 112%.
On to `NC(CO)C(=O)NNCc1ccc(O)c(O)c1O` (stereo not given) [Benserazide HCl], for which the cell viability was 80.2% with K562; 103% with MARIMO (SRSF2 genotype: SRSF2 P95H/wt); 95.5% in the assay on MARIMO (SRSF2 genotype: SRSF2 wt/wt); 85.3% in the assay with MOLM14 (SRSF2 genotype: SRSF2 P95H/wt); 71.6% with MOLM14 (SRSF2 genotype: SRSF2 wt/wt); 94.2% in the assay with OCI-AML2 (SRSF2 genotype: P95H/wt). Also, the cell viability with OCI-AML2 (SRSF2 genotype: wt/wt) amounted to 99.5%.
Regarding `O=C(CCCCCCNC(=O)c1cnc(N(c2ccccc2)c2ccccc2)nc1)NO`, the cell viability in the assay with K562 was 52.1%; in the assay with MARIMO (SRSF2 genotype: SRSF2 P95H/wt) it was 17.6%; in the assay on MARIMO (SRSF2 genotype: SRSF2 wt/wt), 35.3%; in the assay on MOLM14 (SRSF2 genotype: SRSF2 P95H/wt), 2.73%; in the assay with MOLM14 (SRSF2 genotype: SRSF2 wt/wt) it was 2.08%; in the assay on OCI-AML2 (SRSF2 genotype: P95H/wt) it was 0.54%. Further, the cell viability in the assay on OCI-AML2 (SRSF2 genotype: wt/wt) amounted to 1.52%.
As for `Nc1cc(N)c(N)cc1N`, the cell viability in the assay with K562 came to 69.4%; in the assay on MARIMO (SRSF2 genotype: SRSF2 P95H/wt), 104%; in the assay with MARIMO (SRSF2 genotype: SRSF2 wt/wt) it was 109%; with MOLM14 (SRSF2 genotype: SRSF2 P95H/wt) it was 96.3%; with MOLM14 (SRSF2 genotype: SRSF2 wt/wt), 105%; in the assay with OCI-AML2 (SRSF2 genotype: P95H/wt), 103%. Moreover, the cell viability in the assay on OCI-AML2 (SRSF2 genotype: wt/wt) was found to be 103%.
On to `c1cc(-c2cnn3cc(-c4ccc(OCCN5CCCCC5)cc4)cnc23)ccn1` [Dorsomorphin (Compound C)], for which the cell viability with K562 came to 64.1%; with MARIMO (SRSF2 genotype: SRSF2 P95H/wt) it was 73.8%; in the assay on MARIMO (SRSF2 genotype: SRSF2 wt/wt) it was 80.9%; in the assay with MOLM14 (SRSF2 genotype: SRSF2 P95H/wt) it was 16.4%; with MOLM14 (SRSF2 genotype: SRSF2 wt/wt) it was 10.9%; with OCI-AML2 (SRSF2 genotype: P95H/wt), 33.1%. Also, the cell viability in the assay on OCI-AML2 (SRSF2 genotype: wt/wt) was determined as 36.2%.
Consider `COc1cc2/c(=N/c3ccc(Br)cc3F)nc[nH]c2cc1OCC1CCN(C)CC1` [Vandetanib (ZD6474)], for which the cell viability with K562 came out at 41%; in the assay with MARIMO (SRSF2 genotype: SRSF2 P95H/wt), 83%; with MARIMO (SRSF2 genotype: SRSF2 wt/wt), 97.2%; in the assay with MOLM14 (SRSF2 genotype: SRSF2 P95H/wt), 57.6%; with MOLM14 (SRSF2 genotype: SRSF2 wt/wt) it was 68.6%; in the assay with OCI-AML2 (SRSF2 genotype: P95H/wt), 77.3%. Also, the cell viability in the assay on OCI-AML2 (SRSF2 genotype: wt/wt) worked out at 75.4%.
Regarding `CN(c1ncccc1CNc1nc(Nc2ccc3c(c2)CC(=O)N3)ncc1C(F)(F)F)S(C)(=O)=O`, the cell viability in the assay with K562 was 27.9% and 21.1%; with MARIMO (SRSF2 genotype: SRSF2 P95H/wt) it was 10.2% and 11.6%; in the assay on MARIMO (SRSF2 genotype: SRSF2 wt/wt), 3.77% and 4.68%; with MOLM14 (SRSF2 genotype: SRSF2 P95H/wt) it was 0.98% and 1.3%; in the assay on MOLM14 (SRSF2 genotype: SRSF2 wt/wt), 0.43% and 0.45%; in the assay with OCI-AML2 (SRSF2 genotype: P95H/wt) it was 1.6% and 2.15%. Besides, the cell viability in the assay on OCI-AML2 (SRSF2 genotype: wt/wt) is 13% and 13.3%.
On to `c1nc2c(NC3CCCCC3)nc(Nc3ccc(N4CCOCC4)cc3)nc2[nH]1` [Reversine], for which the cell viability came to 70.6% in the assay with K562; 38% in the assay on MARIMO (SRSF2 genotype: SRSF2 P95H/wt); 33.8% in the assay on MARIMO (SRSF2 genotype: SRSF2 wt/wt); 9.79% in the assay with MOLM14 (SRSF2 genotype: SRSF2 P95H/wt); 7.29% with MOLM14 (SRSF2 genotype: SRSF2 wt/wt); 10.8% with OCI-AML2 (SRSF2 genotype: P95H/wt). Also, the cell viability in the assay on OCI-AML2 (SRSF2 genotype: wt/wt) amounted to 16.3%.
`C[C@H]1O[C@@H](O[C@H]2CC[C@@]3(C)[C@@H](CC[C@]4(C)[C@@H]3C=C[C@]35OC[C@@]6(CCC(C)(C)C[C@H]63)[C@@H](O)C[C@]54C)[C@]2(C)CO)[C@H](O)[C@@H](O[C@@H]2O[C@H](CO)[C@@H](O)[C@H](O)[C@H]2O)[C@H]1O` [Saikosaponin A]: the cell viability in the assay with K562 was 23.1%; in the assay on MARIMO (SRSF2 genotype: SRSF2 P95H/wt) it was 40.9%; in the assay with MARIMO (SRSF2 genotype: SRSF2 wt/wt), 46.1%; with MOLM14 (SRSF2 genotype: SRSF2 P95H/wt) it was 23.8%; in the assay with MOLM14 (SRSF2 genotype: SRSF2 wt/wt) it was 28.7%; with OCI-AML2 (SRSF2 genotype: P95H/wt), 42.2%. Besides, the cell viability in the assay with OCI-AML2 (SRSF2 genotype: wt/wt) came to 45%.
On to `COc1cc2ncnc(Nc3ccc(F)c(Cl)c3)c2cc1OCCCN1CCOCC1` [Gefitinib (ZD1839)], for which the cell viability in the assay on MARIMO (SRSF2 genotype: SRSF2 P95H/wt) was 63.4%; with MARIMO (SRSF2 genotype: SRSF2 wt/wt) it was 63.1%; in the assay with MOLM14 (SRSF2 genotype: SRSF2 P95H/wt), 39.7%; in the assay with MOLM14 (SRSF2 genotype: SRSF2 wt/wt), 45.2%; with OCI-AML2 (SRSF2 genotype: P95H/wt) it was 53.4%; with OCI-AML2 (SRSF2 genotype: wt/wt) it was 50.9%.
Take `O=C(O[C@@H]1Cc2c(O)cc(O)cc2O[C@H]1c1cc(O)c(O)c(O)c1)c1cc(O)c(O)c(O)c1` [Gallocatechin gallate]: the cell viability was found to be 71% in the assay on K562; 91.1% in the assay with MARIMO (SRSF2 genotype: SRSF2 P95H/wt); 91.7% in the assay with MARIMO (SRSF2 genotype: SRSF2 wt/wt); 77.3% in the assay with MOLM14 (SRSF2 genotype: SRSF2 P95H/wt); 67.3% with MOLM14 (SRSF2 genotype: SRSF2 wt/wt); 94.1% in the assay with OCI-AML2 (SRSF2 genotype: P95H/wt). Besides, the cell viability in the assay with OCI-AML2 (SRSF2 genotype: wt/wt) was 87.8%.
With `O=C1NC(=O)[C@@H](c2cn3c4c(cccc24)CCC3)[C@@H]1c1c[nH]c2ccccc12` [ARQ 197 (Tivantinib)], the cell viability in the assay with K562 was 37%; in the assay with MARIMO (SRSF2 genotype: SRSF2 P95H/wt) it was 6.87%; in the assay with MARIMO (SRSF2 genotype: SRSF2 wt/wt) it was 9.91%; with MOLM14 (SRSF2 genotype: SRSF2 P95H/wt), 17.9%; with MOLM14 (SRSF2 genotype: SRSF2 wt/wt), 4.13%; in the assay with OCI-AML2 (SRSF2 genotype: P95H/wt), 12.1%. Also, in the assay on OCI-AML2 (SRSF2 genotype: wt/wt), the cell viability was determined as 15.4%.
Take `Nc1nc(N)c2nc(-c3ccccc3)c(N)nc2n1` [Triamterene]: the cell viability in the assay with K562 was 33%; with MARIMO (SRSF2 genotype: SRSF2 P95H/wt), 98.2%; in the assay with MARIMO (SRSF2 genotype: SRSF2 wt/wt), 101%; in the assay with MOLM14 (SRSF2 genotype: SRSF2 P95H/wt), 93.7%; in the assay with MOLM14 (SRSF2 genotype: SRSF2 wt/wt), 101%; in the assay on OCI-AML2 (SRSF2 genotype: P95H/wt), 101%. In addition, the cell viability in the assay on OCI-AML2 (SRSF2 genotype: wt/wt) was 101%.
As to `COc1cc(-c2cc(-c3ccc(N4CCNCC4)cc3)cnc2C)cc(OC)c1OC`, the cell viability turned out to be 31.1% in the assay on K562; 46.2% in the assay with MARIMO (SRSF2 genotype: SRSF2 P95H/wt); 46.9% in the assay with MARIMO (SRSF2 genotype: SRSF2 wt/wt); 37.1% in the assay on MOLM14 (SRSF2 genotype: SRSF2 P95H/wt); 31.9% in the assay on MOLM14 (SRSF2 genotype: SRSF2 wt/wt); 17.7% in the assay with OCI-AML2 (SRSF2 genotype: P95H/wt). Moreover, the cell viability in the assay with OCI-AML2 (SRSF2 genotype: wt/wt) came out at 29.3%.
Regarding `COc1cc2c[n+](C)c3c4cc5c(cc4ccc3c2cc1OC)OCO5` [Nitidine Chloride], the cell viability with K562 was determined as 46.1%; in the assay with MARIMO (SRSF2 genotype: SRSF2 P95H/wt) it was 38.6%; in the assay on MARIMO (SRSF2 genotype: SRSF2 wt/wt), 34.6%; in the assay with MOLM14 (SRSF2 genotype: SRSF2 P95H/wt), 0.55%; with MOLM14 (SRSF2 genotype: SRSF2 wt/wt) it was 0.7%; in the assay with OCI-AML2 (SRSF2 genotype: P95H/wt), 0.61%. The cell viability in the assay on OCI-AML2 (SRSF2 genotype: wt/wt) came to 0.76%.
Turning to `CC1(C)CC[C@]2(C(=O)O)CC[C@]3(C)C(=CC[C@@H]4[C@@]5(C)CC[C@H](O[C@@H]6O[C@H](C(=O)O)[C@@H](O)[C@H](O[C@@H]7OC[C@@H](O)[C@H](O)[C@H]7O)[C@H]6O)C(C)(C)[C@@H]5CC[C@]43C)[C@@H]2C1` [Momordin Ic], the cell viability in the assay with K562 worked out at 88.8%; in the assay on MARIMO (SRSF2 genotype: SRSF2 P95H/wt), 103%; with MARIMO (SRSF2 genotype: SRSF2 wt/wt), 108%; in the assay with MOLM14 (SRSF2 genotype: SRSF2 P95H/wt), 110%; with MOLM14 (SRSF2 genotype: SRSF2 wt/wt), 103%; in the assay on OCI-AML2 (SRSF2 genotype: P95H/wt), 97.2%. The cell viability in the assay on OCI-AML2 (SRSF2 genotype: wt/wt) came to 96.6%.
